As a reminder, the AC50 is the midpoint of the concentration-response curve, whichever way the signal moves.

The results in this text go back to PubChem BioAssay (EPA / NIEHS).

“And” between values parts separate entries of the source, which are not always exact repeats. Equal entries are not always repeated. Records with an inconclusive call do not appear. The source made the active and inactive calls. The calls were made as follows: active = hit-call score of the fitted dose curve at least 0.9, where 1 is the maximum; inconclusive = response in the unintended direction; inactive = score below 0.9.

Assay [1] deals with bovine Gamma-Aminobutyric Acid Type A Receptor BDZ, alpha 1 site (GABARa1), GABRA1 (gene 780973) (UniProt P08219). Put plainly: NVS_LGIC_bGABARa1: NovaScreen (NVS) Ligand-Gated Ion Channel Assay for bovine Gamma-Aminobutyric Acid Type A Receptor BDZ, alpha 1 site (GABARa1) (AID 2283321). In a few lines: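 Bovine cortex membrane preparation, benzodiazepine site on GABA-A alpha1; specific radioligand displacement read after 0.75 h by filtration and scintillation. Screen at 25 uM, then singleton titrations up to 50 uM; DMSO baseline.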

Assay [2] concerns the target rat Gamma-Aminobutyric Acid Type A Receptor, Non-Selective (GABAR-NonSelective), Gabra1 (gene 29705) (UniProt P62813). Put plainly: NVS_LGIC_rGABAR_NonSelective: NovaScreen (NVS) Ligand-Gated Ion Channel Assay for rat Gamma-Aminobutyric Acid Type A Receptor, Non-Selective (GABAR-NonSelective) (AID 2283326). The method in brief: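 Compounds were first screened in duplicate at 25 uM, with actives run as singleton concentration series (max 50 uM). Binding of a radioligand to rat whole-brain GABA-A preparation was measured by filtration and scintillation counting after 1 h, DMSO baseline.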

Assay [3] deals with human Peripheral-type Benzodiazepine Receptor (PBR), TSPO (gene 706) (UniProt P30536). Put plainly: NVS_MP_hPBR: NovaScreen (NVS) Membrane Protein Assay for human Peripheral-type Benzodiazepine Receptor (PBR) (AID 2283331).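 Also: hits reduce radioligand binding relative to DMSO baseline.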 The method in brief: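 Using human colon-derived membranes, this one-endpoint binding test reads radioligand loss by scintillation after 1 h. Screening started at 25 uM in duplicate, with positive and negative controls on every plate, and actives moved to dose series.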

The target of assay [4] is rat Peripheral-type Benzodiazepine Receptor (PBR), Tspo (gene 24230) (UniProt P16257). Put plainly: NVS_MP_rPBR: NovaScreen (NVS) Membrane Protein Assay for rat Peripheral-type Benzodiazepine Receptor (PBR) (AID 2283335). The method in brief:
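Single-concentration duplicate screening at 25 uM preceded concentration-series retesting of actives. Binding of a specific radioligand to rat kidney membrane PBR was read by filtration radiodetection after 1 h, with plate-wise positive and negative controls.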

Assay [5] addresses rat Thyrotropin Releasing Hormone Receptor (TRH), Trhr (gene 25570) (UniProt Q01717). Description: NVS_GPCR_rTRH: NovaScreen (NVS) G Protein-Coupled Receptor Assay for rat Thyrotropin Releasing Hormone Receptor (TRH) (AID 2283329).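 Also: hit means lower bound tracer signal versus DMSO baseline.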 In a few lines: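 Rat forebrain membrane prep, radioligand displacement, filter scintillation readout at 4 h. Single conc 25 uM, duplicate; actives retested as concentration series. DMSO = negative control/baseline.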

For assay [6], the target named is rat Glutamate, NMDA Agonist Site (GluNMDA), Grin1 (gene 24408) (UniProt P35439). Put plainly: NVS_LGIC_rGluNMDA_Agonist: NovaScreen (NVS) Ligand-Gated Ion Channel Assay for rat Glutamate, NMDA Agonist Site (GluNMDA) (AID 2283327). In a few lines: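 Radioligand displacement at the agonist site on rat forebrain membrane preparations, read by filter scintillation after 1 h. Chemicals were first run at 25 uM in duplicate; those passing threshold were titrated to a 50 uM maximum.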

The target in assay [7] is rat Glutamate, AMPA Site (AMPA), Gria1 (gene 50592) (UniProt P19490). Put plainly: NVS_LGIC_rAMPA: NovaScreen (NVS) Ligand-Gated Ion Channel Assay for rat Glutamate, AMPA Site (AMPA) (AID 2283324). In a few lines:
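Screening at 25 uM in duplicate preceded concentration series reaching 50 uM for qualifying compounds. Radioligand displacement on rat forebrain membranes, 1 h, filter-based scintillation readout; reduced binding relative to DMSO.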

Assay [8] deals with rat Glutamate, MK-801 Agonist Site (GluNMDA_MK801), Grin1 (gene 24408) (UniProt P35439). Description: NVS_LGIC_rGluNMDA_MK801_Agonist: NovaScreen (NVS) Ligand-Gated Ion Channel Assay for rat Glutamate, MK-801 Agonist Site (GluNMDA_MK801) (AID 2283340). In a few lines: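 Rat forebrain membrane preparation; MK-801-site radioligand binding read by filtration and scintillation after 1.5 h. Single-point 25 uM duplicate screen, followed by singleton concentration series to 50 uM max; DMSO baseline.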

A further assay relates to NCBI gene 24521. Description: NVS_IC_rKATPCh: NovaScreen (NVS) Ion Channel Assay for rat Potassium Channel, ATP-Sensitive (KATPCh) (AID 2283319). In a few lines:
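Primary duplicate screen at 25 uM, then singleton concentration series to 50 uM maximum, in a rat cortex membrane radioligand displacement assay. Binding measured by filtration and scintillation 2 h post-dose; DMSO baseline.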

A short description of assay [9]: NVS_IC_rCaDHPRCh_L: NovaScreen (NVS) Ion Channel Assay for rat Calcium Channel, Type L, Dihydropyridine Site (CaDHPRCh_L) (AID 2283320). In a few lines:
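Rat cortex membrane preparation; dihydropyridine-site radioligand displacement read 1 h post-dose by filtration and scintillation. Primary single-point screen 25 uM in duplicate, then concentration series to 50 uM maximum; DMSO as negative control.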

For assay [10], the target named is Sodium channel protein type 1 subunit alpha (Rattus norvegicus) (UniProt P04774). Put plainly: NVS_IC_rNaCh_site2: NovaScreen (NVS) Ion Channel Assay for rat Sodium Channel, Site 2 (NaCh) (AID 2283322).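 Also: hit means loss of radioligand binding signal relative to DMSO so AC50 marks displacement.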 In a few lines: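 Initial duplicate single-point testing at 25 uM, followed by concentration-response runs for actives. Binding of radioligand to rat forebrain membranes quantified after 1 h via filter-based radiodetection.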

In assay [11] the target is Voltage-gated inwardly rectifying potassium channel KCNH2 (Homo sapiens) (UniProt Q12809). Put plainly: NVS_IC_hKhERGCh: NovaScreen (NVS) Ion Channel Assay for human Potassium Channel ERG (KhERGCh) (AID 2283333). In a few lines: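 Membranes from CHO cells expressing human ERG; displacement of radioligand measured by filtration and scintillation after 0.75 h. Single-concentration duplicate screen at 25 uM, then concentration-response for actives; DMSO baseline.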

Assay [12] can be described thus: NVS_IC_rCaBTZCHL: NovaScreen (NVS) Ion Channel Assay for Calcium Channel, Type L, Benzothiazepine Site (CaBTZCHL) (AID 2283337). The method in brief: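 Benzothiazepine-site binding was assessed in a tissue-derived, cell-free rat cortical membrane system. After 1.5 h exposure, radioactivity retained on filters was quantified by scintillation; positive and negative controls accompanied every plate.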

For assay [13], the target named is bovine Gamma-Aminobutyric Acid Type A Receptor BDZ, alpha 5 site (GABARa5), GABRA5 (gene 523515) (UniProt Q08E50). Put plainly: NVS_LGIC_bGABARa5: NovaScreen (NVS) Ligand-Gated Ion Channel Assay for bovine Gamma-Aminobutyric Acid Type A Receptor BDZ, alpha 5 site (GABARa5) (AID 2283323). In a few lines: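 Tested first in duplicate at a single 25 uM, with hits re-run in concentration series to a 50 uM maximum. Bovine hippocampal membranes; specific radioligand displacement measured by filter scintillation counting 1 hr post-dose.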

Assay [14] addresses human Androgen Receptor (AR), AR (gene 367) (UniProt P10275). Put plainly: NVS_NR_hAR: NovaScreen (NVS) Nuclear Receptor Binding Assay for human Androgen Receptor (AR) (AID 2283332). The method in brief:
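Actives from a duplicate 25 uM single-point screen went on to concentration series. Read-out after 20 h was scintillation counting of displaced radioligand in LnCAP extract, with DMSO as baseline.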

Chain of bovine Gamma-Aminobutyric Acid Type A Receptor BDZ, alpha 1 site (GABARa1), GABRA1 (gene 780973) (P08219 whole entry, looked up): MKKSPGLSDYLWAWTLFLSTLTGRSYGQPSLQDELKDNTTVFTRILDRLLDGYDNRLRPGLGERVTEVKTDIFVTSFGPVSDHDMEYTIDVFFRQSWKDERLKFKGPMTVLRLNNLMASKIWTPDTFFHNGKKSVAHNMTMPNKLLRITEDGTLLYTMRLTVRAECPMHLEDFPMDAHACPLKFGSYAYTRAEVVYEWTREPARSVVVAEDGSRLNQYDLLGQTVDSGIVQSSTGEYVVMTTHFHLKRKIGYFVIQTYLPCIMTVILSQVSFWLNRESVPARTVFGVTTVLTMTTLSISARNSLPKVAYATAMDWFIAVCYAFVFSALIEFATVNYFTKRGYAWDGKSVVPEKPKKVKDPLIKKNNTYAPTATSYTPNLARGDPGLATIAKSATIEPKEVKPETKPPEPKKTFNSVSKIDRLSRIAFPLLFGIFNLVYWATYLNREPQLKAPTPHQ
Chain of rat Peripheral-type Benzodiazepine Receptor (PBR), Tspo (gene 24230) (P16257 whole entry, looked up): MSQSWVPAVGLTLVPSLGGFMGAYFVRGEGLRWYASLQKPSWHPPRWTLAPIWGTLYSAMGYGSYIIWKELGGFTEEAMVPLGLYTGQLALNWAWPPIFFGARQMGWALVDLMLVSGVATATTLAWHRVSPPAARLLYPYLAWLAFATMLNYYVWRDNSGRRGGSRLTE
Chain of rat Gamma-Aminobutyric Acid Type A Receptor, Non-Selective (GABAR-NonSelective), Gabra1 (gene 29705) (P62813 whole entry, looked up): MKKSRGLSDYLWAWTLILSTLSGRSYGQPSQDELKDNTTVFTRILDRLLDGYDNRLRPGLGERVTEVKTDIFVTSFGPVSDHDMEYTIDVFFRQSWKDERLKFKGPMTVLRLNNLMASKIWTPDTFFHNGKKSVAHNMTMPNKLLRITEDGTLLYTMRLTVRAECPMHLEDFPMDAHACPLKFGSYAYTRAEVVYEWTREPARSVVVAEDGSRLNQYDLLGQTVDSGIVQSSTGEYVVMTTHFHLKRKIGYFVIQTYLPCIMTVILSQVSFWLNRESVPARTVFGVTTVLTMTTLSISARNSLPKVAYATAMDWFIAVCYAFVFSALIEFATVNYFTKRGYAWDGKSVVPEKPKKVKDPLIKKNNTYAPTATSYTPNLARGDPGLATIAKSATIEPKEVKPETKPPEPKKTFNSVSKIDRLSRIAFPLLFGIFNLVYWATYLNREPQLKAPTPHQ
Chain of human Peripheral-type Benzodiazepine Receptor (PBR), TSPO (gene 706) (P30536 whole entry, looked up): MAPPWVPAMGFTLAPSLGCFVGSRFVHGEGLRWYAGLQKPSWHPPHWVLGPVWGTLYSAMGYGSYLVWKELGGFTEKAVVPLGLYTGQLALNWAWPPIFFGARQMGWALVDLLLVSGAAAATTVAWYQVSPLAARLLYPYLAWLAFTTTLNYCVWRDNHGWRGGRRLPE
Chain of rat Thyrotropin Releasing Hormone Receptor (TRH), Trhr (gene 25570) (Q01717 whole entry, looked up): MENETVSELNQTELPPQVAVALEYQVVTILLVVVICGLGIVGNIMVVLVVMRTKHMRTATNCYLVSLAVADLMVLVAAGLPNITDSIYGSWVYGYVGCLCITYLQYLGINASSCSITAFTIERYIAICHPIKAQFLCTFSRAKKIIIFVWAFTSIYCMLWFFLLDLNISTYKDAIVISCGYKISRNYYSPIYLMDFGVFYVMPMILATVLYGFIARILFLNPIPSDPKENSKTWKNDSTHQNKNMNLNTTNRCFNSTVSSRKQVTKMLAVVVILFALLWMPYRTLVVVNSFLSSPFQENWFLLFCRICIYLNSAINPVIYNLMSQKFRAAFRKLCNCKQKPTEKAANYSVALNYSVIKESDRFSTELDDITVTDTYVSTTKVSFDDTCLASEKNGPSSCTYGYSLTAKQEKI
Chain of rat Glutamate, AMPA Site (AMPA), Gria1 (gene 50592) (P19490 whole entry, looked up): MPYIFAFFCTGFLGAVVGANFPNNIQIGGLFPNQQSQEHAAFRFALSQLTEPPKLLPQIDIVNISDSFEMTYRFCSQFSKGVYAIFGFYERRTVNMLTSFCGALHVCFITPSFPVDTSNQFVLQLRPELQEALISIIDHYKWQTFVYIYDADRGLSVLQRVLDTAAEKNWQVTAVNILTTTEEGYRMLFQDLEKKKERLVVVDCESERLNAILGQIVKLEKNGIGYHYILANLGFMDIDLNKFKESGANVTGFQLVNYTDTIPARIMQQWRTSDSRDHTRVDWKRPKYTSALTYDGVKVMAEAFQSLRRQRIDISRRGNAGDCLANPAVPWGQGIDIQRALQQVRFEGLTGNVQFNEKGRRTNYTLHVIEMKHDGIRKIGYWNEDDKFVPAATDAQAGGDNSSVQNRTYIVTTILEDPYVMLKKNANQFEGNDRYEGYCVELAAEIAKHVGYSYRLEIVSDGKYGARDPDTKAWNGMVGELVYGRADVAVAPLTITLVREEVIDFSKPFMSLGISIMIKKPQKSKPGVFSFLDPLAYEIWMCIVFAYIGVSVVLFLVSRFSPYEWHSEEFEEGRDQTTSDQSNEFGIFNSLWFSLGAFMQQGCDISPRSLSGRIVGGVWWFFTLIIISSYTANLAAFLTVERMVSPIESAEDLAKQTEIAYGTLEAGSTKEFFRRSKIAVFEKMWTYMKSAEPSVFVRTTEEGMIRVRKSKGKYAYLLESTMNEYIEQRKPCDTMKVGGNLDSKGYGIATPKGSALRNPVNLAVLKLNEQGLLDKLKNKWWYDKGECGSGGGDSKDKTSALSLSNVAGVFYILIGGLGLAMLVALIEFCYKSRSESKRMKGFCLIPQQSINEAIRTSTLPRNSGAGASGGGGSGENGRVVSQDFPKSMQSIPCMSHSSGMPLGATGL
Chain of bovine Gamma-Aminobutyric Acid Type A Receptor BDZ, alpha 5 site (GABARa5), GABRA5 (gene 523515) (Q08E50 whole entry, looked up): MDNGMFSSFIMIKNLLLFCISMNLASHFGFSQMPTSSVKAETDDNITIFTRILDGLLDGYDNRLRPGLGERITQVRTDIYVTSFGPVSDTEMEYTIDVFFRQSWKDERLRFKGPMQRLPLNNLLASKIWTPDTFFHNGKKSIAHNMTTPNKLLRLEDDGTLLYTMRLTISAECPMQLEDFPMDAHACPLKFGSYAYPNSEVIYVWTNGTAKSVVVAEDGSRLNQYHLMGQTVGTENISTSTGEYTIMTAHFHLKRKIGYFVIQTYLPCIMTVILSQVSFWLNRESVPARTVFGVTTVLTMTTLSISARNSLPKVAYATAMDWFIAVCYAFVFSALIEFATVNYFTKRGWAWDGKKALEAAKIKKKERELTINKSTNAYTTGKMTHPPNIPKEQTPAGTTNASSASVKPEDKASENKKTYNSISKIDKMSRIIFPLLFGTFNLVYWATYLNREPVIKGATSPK
Chain of Voltage-gated inwardly rectifying potassium channel KCNH2 (Homo sapiens) (Q12809 whole entry, looked up): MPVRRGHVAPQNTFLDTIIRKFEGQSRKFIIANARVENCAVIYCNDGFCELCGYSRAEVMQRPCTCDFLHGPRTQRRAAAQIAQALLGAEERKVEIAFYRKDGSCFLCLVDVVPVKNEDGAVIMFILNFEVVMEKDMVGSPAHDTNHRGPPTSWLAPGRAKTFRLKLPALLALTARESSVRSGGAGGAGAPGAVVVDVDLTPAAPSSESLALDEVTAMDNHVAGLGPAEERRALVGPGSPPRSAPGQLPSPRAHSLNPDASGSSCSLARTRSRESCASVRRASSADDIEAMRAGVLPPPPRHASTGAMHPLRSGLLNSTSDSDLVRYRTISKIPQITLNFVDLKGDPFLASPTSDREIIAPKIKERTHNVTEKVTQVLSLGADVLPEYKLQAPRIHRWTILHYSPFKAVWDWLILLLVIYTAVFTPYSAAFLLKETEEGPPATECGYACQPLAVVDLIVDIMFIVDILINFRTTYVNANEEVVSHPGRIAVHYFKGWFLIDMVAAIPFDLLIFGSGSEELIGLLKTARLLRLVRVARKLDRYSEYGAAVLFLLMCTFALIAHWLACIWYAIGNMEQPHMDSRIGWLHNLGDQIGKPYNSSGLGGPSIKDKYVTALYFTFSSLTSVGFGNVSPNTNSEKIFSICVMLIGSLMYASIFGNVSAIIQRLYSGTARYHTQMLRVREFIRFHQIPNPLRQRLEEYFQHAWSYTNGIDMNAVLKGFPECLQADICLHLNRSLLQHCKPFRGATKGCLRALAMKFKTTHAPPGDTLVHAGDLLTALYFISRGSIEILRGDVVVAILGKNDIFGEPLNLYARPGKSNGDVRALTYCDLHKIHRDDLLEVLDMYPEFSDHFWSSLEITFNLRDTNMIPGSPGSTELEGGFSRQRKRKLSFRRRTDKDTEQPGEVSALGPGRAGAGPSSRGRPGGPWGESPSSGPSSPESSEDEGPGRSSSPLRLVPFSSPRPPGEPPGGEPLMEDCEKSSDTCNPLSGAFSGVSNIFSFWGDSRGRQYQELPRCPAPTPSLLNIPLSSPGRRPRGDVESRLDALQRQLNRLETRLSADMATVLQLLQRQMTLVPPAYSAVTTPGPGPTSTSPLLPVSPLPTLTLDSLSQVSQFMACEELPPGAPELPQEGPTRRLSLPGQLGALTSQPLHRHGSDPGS

For `CCOC(=O)C(Cl)Cc1cc(-n2nc(C)n(C(F)F)c2=O)c(F)cc1Cl` (stereo not drawn), the molecule was called inactive in assay [1] and in assay [2]. The values for the half-maximal activity concentration (AC50) in [3] and in assay [4] were 25 µM (active) and 16.1 µM (active), respectively.
Consider `N#Cc1nn(-c2c(Cl)cc(C(F)(F)F)cc2Cl)c(N)c1S(=O)C(F)(F)F` (stereo not drawn), for which the outcome in assay [5] was inactive.
Consider `CCCCC(CC)COC(=O)c1ccccc1C(=O)OCC(CC)CCCC` (stereo not drawn), for which the call in [6] was inactive. The values for the AC50 in assay [3] and in [4] were 8.75 µM (active) and 15.6 µM (active), respectively.
Consider `N#Cc1cc(Br)c(O)c(Br)c1`, for which, in assay [2], the molecule was classed as inactive.
As for `CCOc1cc(Oc2ccc(C(F)(F)F)cc2Cl)ccc1[N+](=O)[O-]`, the molecule was called inactive in assay [5].
In the case of `C=CCC1=C(C)C(OC(=O)C2C(C=C(C)C)C2(C)C)CC1=O` (stereo not drawn), the AC50 in assay [2] is 7.41 µM (active) and 66.1 nM (active). In addition, the outcome in [3] and in assay [4] was inactive.
For `CNC(=S)S`, the molecule was classed as inactive in assay [7], in assay [5], in assay [3], in [4] and in assay [8].
On to `COC(=O)c1ccccc1C(=O)OC`, for which the outcome (with NCBI gene 24521; in assay [3]) was inactive.
In the case of `OC(c1ccc(Cl)cc1)(c1cncnc1)c1ccccc1Cl` (stereo not drawn), the figures for the half-maximal activity concentration (AC50) in [9], in assay [10] and in [4] were 19 µM (active), 5.79 µM (active) and 4.89 µM (active), respectively. For the same molecule, the outcome in assay [5], in [3], in assay [11] and in [12] was inactive.
`CN(C)C(=S)SSC(=S)N(C)C`: the molecule was classed as inactive in [2]. Also, the half-maximal activity concentration (AC50) in [4] was 11 µM (active).
Regarding `COc1nc(C)nc(NC(=O)NS(=O)(=O)c2ccccc2CCC(F)(F)F)n1`, in assay [6], the molecule was classed as inactive.
On to `COc1nc(C)nc(NC(=O)NS(=O)(=O)c2ccccc2Cl)n1`, for which, in [1], the call was inactive.
In the case of `COC(=O)C(C)Oc1ccc(Oc2ccc(Cl)cc2Cl)cc1` (stereo not drawn), the call with NCBI gene 24521 was inactive.
As for `N#CC(CCc1ccc(Cl)cc1)(Cn1cncn1)c1ccccc1` (stereo not drawn), the molecule was classed as inactive in assay [13].
`CCCC1COC(Cn2cncn2)(c2ccc(Cl)cc2Cl)O1` (stereo not drawn): the concentration at half-maximal activity (AC50) in assay [10] is 25 µM (active); in [3] it was 17.3 µM (active); in assay [14], 18.1 µM (active); in assay [4], 12.3 µM (active). The result in assay [11] was inactive.
Take `C=CCC1=C(C)[C@@H](OC(=O)[C@@H]2[C@@H](C=C(C)C)C2(C)C)CC1=O`: in assay [2], the outcome was inactive. Besides, the figures for the concentration at half-maximal activity (AC50) in assay [3] and in [4] were 25 µM (active) and 37.7 µM (active), respectively.
In the case of `Oc1ccccc1-c1ccccc1`, the result in assay [10], in assay [5], in [3] and in assay [4] was inactive.
On to `C#CCOS(=O)OC1CCCCC1Oc1ccc(C(C)(C)C)cc1` (stereo not drawn), for which the values for the AC50 in [9], in [3] and in [4] were 37.4 µM (active), 18.2 µM (active) and 14.5 µM (active), respectively.
As to `COc1ccc(C(c2ccc(OC)cc2)C(Cl)(Cl)Cl)cc1`, the result in [9], in [13], in [7], in assay [3] and in assay [4] was inactive.
